# Measurements from PubChem BioAssay (NCATS).
# Inconclusive results are not listed. Active and inactive are the calls of the source. Calls come from the whole dose curve; as a rule, active = well fitted inhibition curve with a large enough effect; inconclusive = small, poorly fitted or top-dose-only effect; inactive = flat fitted curve, though single readings scatter.
# Assay: qHTS for Inhibitors of Plasmodium falciparum (HB3) proliferation (AID 504318); note: nearly all actives have a fitted effect of over 60% in size;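 for activity change, negative = inhibition: 0% = DMSO vehicle and -100% = artemisinin control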
# Settings: P. falciparum HB3 in erythrocytes, SYBR Green DNA, 72 h; series mostly up to 7.21 µM; activity change, negative = inhibition: at the top concentration
# Excerpt: Plasmodium falciparum is a virulent malarial parasite that kills 1-2 million people worldwide each year. Malaria not only inflicts tremendous suffering and morbidity on the human population, but has dramatically influenced the course of civilization with profound sociological and economic implications (Shah, S. 2010). Transmitted by mosquitoes, the sporozoite form of the parasite enters the blood stream to infect hepatocytes, where they become merozoites that infect red blood cells (erythrocytes). Within erythrocytes, merozoites begin a […] cycle of growth and division, after which the parasite is released to infect new red blood cells. Gametocytes, which form within erythrocytes as well, circulate in the bloodstream and are ingested by the mosquito, thereby completing the life cycle (see CDC website). To profile malarial lines for differential chemical responses and to identify inhibitors of malarial growth, an assay that measures P. falciparum growth and replication within erythrocytes was employed. This assay uses a DNA binding fluorescent dye (SYBR Green) to detect parasite DNA following cell lysis. Because mature erythrocytes lack DNA, only Plasmodium-derived DNA is detected. The P. falciparum line cp250, derived from a malarial isolate from Cambodia, (Mu, J., et al. 2010) was added to the panel of lines, Dd2, HB3, 7G8 and GB4 in this study. Laboratory of Assay Development and Screening Technology [ADST] and NIH Chemical Genomics Center [NCGC] Boston University, Chemistry Department, Center for Chemical Methodology and Library Development [CMLD-BU] NIH National Institute of Allergy and Infectious Diseases [NIAID]
# ADST Assay Protocol Summary: The 1536-well SYBR Green viability assay was based on the method of Bennett et al (2004) and described previously in 1536-well format (Yuan J., et al. 2009). For screening 3 ul culture medium was dispensed into 1536 well black clear bottom plates (Aurora Biotechnologies) using a Multidrop Combi (Thermo Fisher Scientific Inc.), 23 nL compounds in DMSO were added by a pin transfer (Cleveland, P.H. and Koutz, P.J, 2005) using a pin tool-based delivery system (Kalypsys), and 5 ul of erythrocytes infected with P. falciparum one of five lines (cp250, Dd2, HB3, 7G8 or GB4, 0.3% parasitemia, 2.5% hematocrit final concentration) were added. The plates were incubated at 37C in a humidified incubator in 5% CO2 for 72 h, and 2 ul lysis buffer (20 mM Tris HCl, 10 mM EDTA, 0.16% saponin, 1.6% triton X, 10X SYBR Green I (supplied as 10,000X final concentration by Invitrogen) was added to each well. The plates were mixed for 25 sec with gentle shaking and incubated overnight at room temperature in the dark. The following morning, fluorescence intensity at 485(14) nm excitation and 535(25) nm emission wavelengths was measured on an EnVision (Perkin Elmer) plate reader. Plate reads were normalized relative to the control inhibitor (0.29 uM artemisinin) and vehicle (DMSO) wells present on each plate and then corrected by an algorithm using vehicle-only control plates at the beginning and end of the compound plate stack. References Shah, S. (2010). The Fever: how malaria has ruled humankind for 500,000 years. New York, Sarah Crichton Books. CDC web site, http://www.cdc.gov/malaria/about/biology/index.html Mu, J., Myers, R.A., Jiang, H., Liu, S., Ricklefs, S., Waisberg, M., Chotivanich, K., Wilairatana, P., Krudsood, S., White, N.J., et Plasmodium falciparum genome-wide scans for positive selection, recombination hot spots and resistance to antimalarial drugs Nature Genetics 2010, 42, pp 268-271 Bennett TN, Paguio, M., Gligorijevic, B., Seudieu, C., Kosar, A. D., Davidson, E., and Roepe, P. D. Novel, rapid, and inexpensive cell-based quantification of antimalarial drug efficacy Antimicrobial Agents Chemother. 2004, 48(5): pp 1807-10 Yuan J, Johnson RL, Huang RL, Wichterman J, Jiang HY, Hayton K, Fidock DA, Wellems TE, Inglese J, Austin CP, Su XZ. […]
# Potency is the fitted concentration of half-maximal effect.
SMILES,"activity change, negative = inhibition",Potency
CCN1C(=NCc2ccc3c(c2)OCO3)N[C@@H](c2ccccc2)[C@H](C(=O)OC)[C@H]1C,1.8% (inactive),–
COc1ccc(O[C@H]2C=C[C@@H](c3ccccc3)O[C@H]2COC(=O)CCC(C)=NO[C@@H]2O[C@H](COC(C)=O)[C@@H](OC(C)=O)[C@H](OC(C)=O)[C@@H]2OC(C)=O)cc1,-9.27% (inactive),–
COc1cccc([C@H]2Oc3ccc(OC)cc3C(=NOC[C@@H](O)COCc3ccco3)[C@H]2O)c1,-1.57% (inactive),–
CCN1C(=O)NC(c2cccc(C(F)(F)F)c2)C(C(=O)OC)=C1C (stereo not given),0.961% (inactive),–
C[C@H]1Cc2c(-c3ccccc3)nc3c(c2CO1)CN(C(=O)Nc1cccc(C#N)c1)CC3,–,inactive
CCOC(=O)CN1C(=O)NC(c2cccc(C(F)(F)F)c2)C(C(=O)OC)=C1C (stereo not given),0.32% (inactive),–
CC12C=C(C=CCCc3ccco3)C(C)(C1)C(CCc1ccco1)CC2=O (stereo not given),5.07% (inactive),–
CCCCC1=CC2=CC(=O)C(C)(O)C(=O)C2=CO1 (stereo not given),-2.78% (inactive),–
COC(=O)C1=C(C(=O)OC)[C@@H]2N(C)c3ccccc3[C@@]23C[C@@H](C(=O)OC)N(C(=O)c2cc(C)oc2C)C3=N1,-3.66% (inactive),–
CCC(=O)OC1(C)C(=O)C=C2C=C(c3ccsc3)OC=C2C1=O (stereo not given),-3.76% (inactive),–
CC[C@H](C)[C@@H](NC(=O)O[C@@H]1C(=O)c2ccc(OC)cc2O[C@H]1c1ccc2c(c1)OCO2)C(=O)OC,0.984% (inactive),–
CCCCCCCC1=CC2=CC(=O)C(C)(OC(C)=O)C(=O)C2=CN1CCc1ccccc1 (stereo not given),-11.1% (inactive),–
C=C(C)C(O)C=Cc1ccccc1OC (stereo not given),-12.1% (inactive),–
COc1ccc(-c2nc3c(c4c2C[C@H](c2ccccc2)OC4)CN(C(=O)C2CC2)CC3)c(C)c1,–,inactive
COCC1=C(C(=O)OC)C(c2ccccc2)N(C(C)=O)C(=O)N1 (stereo not given),-3.65% (inactive),–
CC(C)(C)OC(=O)C1=NOC2(C=CC(=O)C=C2)C1,-13.8% (inactive),–
COC1=C[C@H](C(=O)NCCOC(C)=O)[C@H](C)[C@@H](c2ccccc2)CC1=O,6.79% (inactive),–
CC1(C)O[C@@H](C(O)(c2cc(C(F)(F)F)cc(C(F)(F)F)c2)c2cc(C(F)(F)F)cc(C(F)(F)F)c2)[C@H](C(O)(c2cc(C(F)(F)F)cc(C(F)(F)F)c2)c2cc(C(F)(F)F)cc(C(F)(F)F)c2)O1,-6.14% (inactive),–
COC(=O)CC=C[C@@H](C)[C@H](OC)c1cc(OC)ccc1Br,-6.12% (inactive),–
COc1ccc(-c2nc(-c3ccccc3)oc2Nc2ccccc2C)cc1,–,inactive

SMILES,"activity change, negative = inhibition",Potency
COc1ccc(C2=CC3=C(Br)C(=O)C(C)(OC(=O)c4ccc(Cl)nc4)C(=O)C3=CO2)cc1 (stereo not given),-7.64% (inactive),–
N#Cc1ccc2c(c1)C[C@]1(c3ccsc3)OC3=C(C(=O)OC4(CCCCC4)C3)[C@H]2O1,-9.31% (inactive),–
CC1(OC(=O)C2CCCC2)C(=O)C=C2C=C(c3ccsc3)N(C3CCCC3)C=C2C1=O (stereo not given),-8.54% (inactive),–
COc1cccc2c1[C@H](C=Cc1ccccc1)[C@@H]([C@H](O)CO)OC2,-6.46% (inactive),–
CCOC(=O)NN=C1C[C@@H](O)[C@@H](O)[C@@H]2[C@H]3C(=O)N(C4CCCCC4)C(=O)[C@@H]3CC[C@H]12,-3.76% (inactive),–
CC(=O)C1=CN(CCc2c[nH]c3ccccc23)C(=O)NC1c1ccccc1 (stereo not given),-4.18% (inactive),–
COC(=O)N[C@H](CC(C)=O)c1ccc2c(c1)OCO2,8.93% (inactive),–
COc1cccc([C@@H]2Oc3ccc(OC)cc3C(=O)[C@@H]2OC(=O)Nc2cc(OC)c(OC)c(OC)c2)c1,-12.1% (inactive),–
CC1=CC[C@@H](COc2ccccc2)O[C@@]2(C1)C(=O)N(Cc1ccccc1C(F)(F)F)c1cccc(Br)c12,–,1.69 µM (active)
O=C(C=Cc1ccccc1)c1ccccc1O,–,inactive
C=CC1=C2C=C(C3CC3)N(Cc3ccccc3)C=C2C(=O)C(C)(OC(=O)c2ccco2)C1=O (stereo not given),-5.15% (inactive),–
C=C(C(C)=O)C(O)c1ccc(Cl)cc1 (stereo not given),4.53% (inactive),–
COC1=C[C@H](C(=O)NCc2ccc(Br)cc2)[C@H](C)[C@@H](c2ccccc2)CC1=O,-8.68% (inactive),–
CCOC(=O)[C@@]1([C@@H](NC(=O)OC)c2cccc(C)c2)CCCC1=O,17.8% (inactive),–
COC(=O)CCCC1=CC2=CC(=O)C(C)(OC(=O)c3cccs3)C(=O)C2=CN1C1CCCC1 (stereo not given),–,inactive
COC(=O)CCCC1=CC2=CC(=O)C(C)(OC(=O)c3cccs3)C(=O)C2=CN1Cc1ccco1 (stereo not given),4.6% (inactive),–
C[C@]12O[C@@H]1[C@@H](O)C(Br)=C(CO)[C@@H]2O,8.23% (inactive),–
COC(=O)[C@H](Cc1ccccc1)NC(=O)O[C@@H]1C(=O)c2cc(Br)ccc2O[C@H]1c1ccc2c(c1)OCO2,-10.2% (inactive),–
C#CCCOC(=O)N1C2=NC(C(=O)OC)=C(C(=O)OC)[C@@H]3N(C)c4ccccc4[C@]23C[C@H]1C(=O)OC,–,inactive
CC1=CC[C@@H](C)O[C@@]2(C1)C(=O)Nc1cccc(Br)c12,-6.2% (inactive),–
